Measured values as given in ChEMBL document CHEMBL3988442, “University of Dundee, Small-Polar-MMV Screening Library” (2021).

Target: T1, Aspartate--tRNA(Asp/Asn) ligase (Mycobacterium tuberculosis (strain ATCC 25618 / H37Rv)) (UniProt P9WFW3)
T1 sequence (whole entry): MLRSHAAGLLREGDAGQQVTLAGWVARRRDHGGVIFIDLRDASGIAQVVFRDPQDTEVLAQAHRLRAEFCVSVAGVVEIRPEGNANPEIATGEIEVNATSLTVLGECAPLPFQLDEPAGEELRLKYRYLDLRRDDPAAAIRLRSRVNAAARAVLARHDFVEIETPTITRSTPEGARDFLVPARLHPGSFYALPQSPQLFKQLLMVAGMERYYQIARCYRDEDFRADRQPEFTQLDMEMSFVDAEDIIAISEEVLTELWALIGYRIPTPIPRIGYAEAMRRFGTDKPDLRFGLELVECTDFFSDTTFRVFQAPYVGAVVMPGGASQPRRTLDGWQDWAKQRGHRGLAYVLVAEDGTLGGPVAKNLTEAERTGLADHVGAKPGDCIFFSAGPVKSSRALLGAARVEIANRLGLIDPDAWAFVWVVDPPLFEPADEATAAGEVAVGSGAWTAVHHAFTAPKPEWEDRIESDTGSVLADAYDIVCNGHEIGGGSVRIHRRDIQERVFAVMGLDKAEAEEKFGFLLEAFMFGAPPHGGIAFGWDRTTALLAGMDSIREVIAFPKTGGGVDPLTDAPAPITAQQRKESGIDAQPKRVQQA
Assay: Assay for Asp RNA synthetase-1 from Mycobacterium tuberculosis
Format: functional
Set-up: scale not given: in the data most compounds retested in dose-response had high values
Conditions: 30 µM

Row | SMILES | Percent Effect [%]
1 | CC(C)n1ccnc1CN1CCCN(C(=O)c2nccnc2N)CC1 | -6.9
2 | COc1ccc(C2=C(C)C(N3CCc4ccccc43)=NS2(=O)=O)cc1 | -2.38
3 | COCCCN1CCc2cncnc2C1 | 10.5
4 | CC(=O)N1CCC(C(=O)NCCN2CCC(C)CC2)CC1 | 0.167
5 | Cc1cc(CN2CCC(c3ccnn3CCO)CC2)no1 | -1.46
6 | CN(CCN1CCCCCC1)C(=O)c1cc(CN2CCC(O)CC2)on1 | 5.29
7 | CC(=O)N1CC(=O)N(c2cnn(C)c2)CC12CCN(Cc1ccsc1)C2 (stereo not given) | 4.83
8 | CN(C)C(=O)[C@@H]1CCO[C@@H]2CCN(Cc3ccc4c(c3)OCO4)C[C@@H]21 | -0.534
9 | CC(C)c1nccn1C1CCCN(C(=O)c2ccnc(N(C)C)c2)C1 (stereo not given) | 2.16
10 | CCNC(=O)c1ncn2c1CN(C)S(=O)(=O)c1ccccc1-2 | -3.46
11 | CCc1cnc(N2C[C@H]3C[C@H](C(=O)N(C)C)[C@@H](C2)O3)nc1 | -1.86
12 | CCn1nc(C)c2ccn(CC(=O)NC3CCCC3)c(=O)c21 | 4.68
13 | Cc1nc(CN2CCCC(NCc3ccsc3)C2)no1 (stereo not given) | 3.1
14 | O=C(CCCn1cncn1)NC1(c2ccccc2)CCC1 | 10.9
15 | COCCC(=O)N1C[C@H]2CN(Cc3cccc(C)n3)C(=O)[C@H]2C1 | 0.774
16 | Cc1noc(C(C)C)c1C(=O)NCCCOC(C)C | 2.01
17 | Cc1ccc(NC2CCN(C(=O)CC3CCCO3)CC2)nn1 (stereo not given) | -2.07
18 | COc1cc(C2CC(=O)Oc3cc(C)[nH]c(=O)c32)ccc1OC(F)F (stereo not given) | -4.59
19 | CC(C)OCCOCc1cccc(NC(=O)NCc2ccccn2)c1 | 8.32
20 | COCC1c2c(cnn2CC2CC2)CCN1Cc1nccs1 (stereo not given) | 0.524

Row | SMILES | Percent Effect [%]
21 | C[C@]1(O)CCN(Cc2cncs2)C[C@@H]1Oc1cccc(F)c1 | -1.46
22 | COc1cccc(-c2noc(C3CCN(Cc4cccs4)C3)n2)c1 (stereo not given) | -0.868
23 | COCc1nc(C(=O)N2CCCC2c2c(C)nn(C)c2C)cs1 (stereo not given) | -5.87
24 | Cc1nnc2n1CCN(C(=O)c1cc(C)n(-c3ccccn3)c1C)C2 | 4.19
25 | O=C(NCc1cc[nH]n1)NCC(O)c1ccc(F)cc1F (stereo not given) | 4.01
26 | CN(C)C(=O)NC1COC2(CCN(Cc3ccccc3)CC2)C1 (stereo not given) | -3.84
27 | CS(=O)(=O)NCc1cn2c(n1)CN(C(=O)c1ccc[nH]1)CC2 | 1.81
28 | NC(=O)COc1ccc(CNCc2ccc(F)c(F)c2)cc1 | -1.73
29 | CC(O)CN1CCN(C(=O)c2cccc(CC#N)c2)CC1 (stereo not given) | 2.73
30 | Cc1csc(CNC(=O)N(C)Cc2cnn(C)c2)n1 | 1.54
31 | Cc1nn(C)c(N(C)C)c1CNCc1cccnc1-n1cncn1 | -4.35
32 | CCc1nc(CN(C)C2CCN(CCS(C)(=O)=O)C2)no1 (stereo not given) | 3.04
33 | CNC(=O)NC(=O)CN1CCC(c2cccc(F)c2)C1 (stereo not given) | -0.433
34 | CCc1nc(C2CCCN2C(=O)CCc2cccs2)no1 (stereo not given) | -0.641
35 | c1cnn(CC2CCCCN2Cc2cn3ccsc3n2)c1 (stereo not given) | 1.03
36 | COc1c(C2CCCN2C(=O)c2csc(C(C)C)n2)c(C)nn1C (stereo not given) | 5.31
37 | Cc1cc(CN2CCC(CNC(=O)c3ccc(O)c(Cl)c3)C2)[nH]n1 (stereo not given) | 3.15
38 | COCCN1CCN(CCCS(=O)(=O)c2ccccc2)CC1C (stereo not given) | -4.25
39 | CC(C)n1ncc2c1NC(=O)CSC2C(C)(C)C (stereo not given) | -2.73
40 | CCc1nc(CN2CCCN(c3ncnc4ccccc34)CC2)no1 | 13.7
